# Assay results published in the supplement of paper PMC12282887.
# ± gives the standard deviation of the averaged measurements.
# Columns and labels:
# Assay in all cases: promoter activity interaction Z-score (Lux/OD deviation from empty-vector control); higher = stronger promoter induction by the compound
# [1] = system: E. coli BW25113 acrABp lux reporter
# In short: (§1)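 E. coli BW25113, as wild type or one of three single-gene deletion strains, carried low-copy luxCDABE promoter reporters and grew in 40 µl LB Lennox in 384-well plates at 37°C, with OD600 and luminescence read every 30 min for 12 h. Each compound was run at four 1:2 dilutions in biological duplicates, integration spanned 0–8 h for wild type and 1–9 h for deletion strains, and wells under 10% of the median growth value were dropped. The score is the Z-transformed residual of growth-normalised luminescence fitted against a control.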
# [2] = system: E. coli BW25113 marRABp lux reporter
# In short: as §1
# [3] = system: E. coli BW25113 micFp lux reporter
# In short: as §1
# [4] = system: E. coli BW25113 ompFp lux reporter
# In short: as §1
# [5] = system: E. coli BW25113 robp lux reporter
# In short: as §1
# [6] = system: E. coli BW25113 soxSp lux reporter
# In short: as §1
# [7] = 0.063 µg/ml, genetic background: wild type
# [8] = 0.063 µg/ml, genetic background: ΔmarA
# [9] = 0.063 µg/ml, genetic background: Δrob
# [10] = 0.063 µg/ml, genetic background: ΔsoxS
# [11] = 0.13 µg/ml, genetic background: wild type
# [12] = 0.13 µg/ml, genetic background: ΔmarA
# [13] = 0.13 µg/ml, genetic background: Δrob
# [14] = 0.13 µg/ml, genetic background: ΔsoxS
# [15] = 0.25 µg/ml, genetic background: wild type
# [16] = 0.25 µg/ml, genetic background: ΔmarA
# [17] = 0.25 µg/ml, genetic background: Δrob
# [18] = 0.25 µg/ml, genetic background: ΔsoxS
# [19] = 0.51 µg/ml, genetic background: wild type
# [20] = 0.51 µg/ml, genetic background: ΔmarA
# [21] = 0.51 µg/ml, genetic background: Δrob
# [22] = 0.51 µg/ml, genetic background: ΔsoxS
compound,measurement,setting,value
N=C(NCCCCCCNC(=N)NC(=N)Nc1ccc(Cl)cc1)NC(=N)Nc1ccc(Cl)cc1 [Chlorhexidine],promoter activity interaction Z-score,[1]; [7],0.528 ± 0.15
same,promoter activity interaction Z-score,[1]; [8],0.456 ± 1.1
same,promoter activity interaction Z-score,[1]; [9],-0.0468 ± 0.34
same,promoter activity interaction Z-score,[1]; [10],-0.413 ± 0.67
same,promoter activity interaction Z-score,[1]; [11],0.229 ± 0.18
same,promoter activity interaction Z-score,[1]; [12],-0.312 ± 0.48
same,promoter activity interaction Z-score,[1]; [13],-0.0734 ± 0.14
same,promoter activity interaction Z-score,[1]; [14],0.339 ± 0.46
same,promoter activity interaction Z-score,[1]; [15],0.27 ± 0.26
same,promoter activity interaction Z-score,[1]; [16],-0.147 ± 0.57
same,promoter activity interaction Z-score,[1]; [17],0.135 ± 0.15
same,promoter activity interaction Z-score,[1]; [18],0.108 ± 0.19
same,promoter activity interaction Z-score,[1]; [19],-0.0541 ± 0.33
same,promoter activity interaction Z-score,[1]; [20],0.0169 ± 0.15
same,promoter activity interaction Z-score,[1]; [21],0.0299 ± 0.11
same,promoter activity interaction Z-score,[1]; [22],0.236 ± 0.23
same,promoter activity interaction Z-score,[2]; [7],-0.0555 ± 0.078
same,promoter activity interaction Z-score,[2]; [8],0.0409 ± 0.0035
same,promoter activity interaction Z-score,[2]; [9],0.173 ± 0.2
same,promoter activity interaction Z-score,[2]; [10],0.0219 ± 0.055
same,promoter activity interaction Z-score,[2]; [11],-0.193 ± 0.069
same,promoter activity interaction Z-score,[2]; [12],-0.0353 ± 0.43
same,promoter activity interaction Z-score,[2]; [13],0.0384 ± 0.087
same,promoter activity interaction Z-score,[2]; [14],0.0405 ± 0.19
same,promoter activity interaction Z-score,[2]; [15],0.0425 ± 0.12
same,promoter activity interaction Z-score,[2]; [16],-0.101 ± 0.24
same,promoter activity interaction Z-score,[2]; [17],0.121 ± 0.2
same,promoter activity interaction Z-score,[2]; [18],0.165 ± 0.33
same,promoter activity interaction Z-score,[2]; [19],-0.283 ± 0.1
same,promoter activity interaction Z-score,[2]; [20],0.127 ± 0.37
same,promoter activity interaction Z-score,[2]; [21],-0.0583 ± 0.11
same,promoter activity interaction Z-score,[2]; [22],0.00237 ± 0.085
same,promoter activity interaction Z-score,[3]; [7],-0.138 ± 0.035
same,promoter activity interaction Z-score,[3]; [8],0.119 ± 0.018
same,promoter activity interaction Z-score,[3]; [9],-0.0387 ± 0.0014
same,promoter activity interaction Z-score,[3]; [10],-0.423 ± 0.21
same,promoter activity interaction Z-score,[3]; [11],-0.207 ± 0.061
same,promoter activity interaction Z-score,[3]; [12],-0.0564 ± 0.12
same,promoter activity interaction Z-score,[3]; [13],-0.0382 ± 0.027
same,promoter activity interaction Z-score,[3]; [14],-0.0137 ± 0.079
same,promoter activity interaction Z-score,[3]; [15],0.112 ± 0.098
same,promoter activity interaction Z-score,[3]; [16],-0.0647 ± 0.035
same,promoter activity interaction Z-score,[3]; [17],-0.172 ± 0.038
same,promoter activity interaction Z-score,[3]; [18],-0.0807 ± 0.32
same,promoter activity interaction Z-score,[3]; [19],-0.4228 ± 0.0029
same,promoter activity interaction Z-score,[3]; [20],-0.153 ± 0.15
same,promoter activity interaction Z-score,[3]; [21],-0.204 ± 0.03
same,promoter activity interaction Z-score,[3]; [22],0.196 ± 0.032
same,promoter activity interaction Z-score,[4]; [7],0.348 ± 0.12
same,promoter activity interaction Z-score,[4]; [8],0.307 ± 0.032
same,promoter activity interaction Z-score,[4]; [9],0.502 ± 0.096
same,promoter activity interaction Z-score,[4]; [10],0.129 ± 0.63
same,promoter activity interaction Z-score,[4]; [11],0.528 ± 0.026
same,promoter activity interaction Z-score,[4]; [12],-0.185 ± 0.099
same,promoter activity interaction Z-score,[4]; [13],0.2991 ± 0.00077
same,promoter activity interaction Z-score,[4]; [14],0.714 ± 0.18
same,promoter activity interaction Z-score,[4]; [15],0.176 ± 0.12
same,promoter activity interaction Z-score,[4]; [16],0.161 ± 0.18
same,promoter activity interaction Z-score,[4]; [17],0.332 ± 0.15
same,promoter activity interaction Z-score,[4]; [18],0.376 ± 0.19
same,promoter activity interaction Z-score,[4]; [19],0.552 ± 0.14
same,promoter activity interaction Z-score,[4]; [20],0.909 ± 0.66
same,promoter activity interaction Z-score,[4]; [21],0.866 ± 0.037
same,promoter activity interaction Z-score,[4]; [22],1.02 ± 0.32
same,promoter activity interaction Z-score,[5]; [7],0.375 ± 0.078
same,promoter activity interaction Z-score,[5]; [8],0.214 ± 0.35
same,promoter activity interaction Z-score,[5]; [9],0.423 ± 0.27
same,promoter activity interaction Z-score,[5]; [10],0.406 ± 0.057
same,promoter activity interaction Z-score,[5]; [11],0.674 ± 0.55
same,promoter activity interaction Z-score,[5]; [12],-0.0996 ± 0.54
same,promoter activity interaction Z-score,[5]; [13],0.374 ± 0.39
same,promoter activity interaction Z-score,[5]; [14],0.814 ± 0.61
same,promoter activity interaction Z-score,[5]; [15],0.416 ± 0.24
same,promoter activity interaction Z-score,[5]; [16],-0.53 ± 0.44
same,promoter activity interaction Z-score,[5]; [17],0.48 ± 0.31
same,promoter activity interaction Z-score,[5]; [18],0.422 ± 0.89
same,promoter activity interaction Z-score,[5]; [19],-0.214 ± 0.33
same,promoter activity interaction Z-score,[5]; [20],0.504 ± 0.37
same,promoter activity interaction Z-score,[5]; [21],0.258 ± 0.6
same,promoter activity interaction Z-score,[5]; [22],0.18 ± 0.19
same,promoter activity interaction Z-score,[6]; [7],-0.0504 ± 0.14
same,promoter activity interaction Z-score,[6]; [8],0.0857 ± 0.028
same,promoter activity interaction Z-score,[6]; [9],0.21 ± 0.1
same,promoter activity interaction Z-score,[6]; [10],0.0523 ± 0.26
same,promoter activity interaction Z-score,[6]; [11],0.0248 ± 0.062
same,promoter activity interaction Z-score,[6]; [12],0.0401 ± 0.18
same,promoter activity interaction Z-score,[6]; [13],-0.0238 ± 0.042
same,promoter activity interaction Z-score,[6]; [14],0.276 ± 0.16
same,promoter activity interaction Z-score,[6]; [15],0.0242 ± 0.039
same,promoter activity interaction Z-score,[6]; [16],0.138 ± 0.13
